12-hLO inh: 12-hLO (ALOX12) enzyme inhibition; P18054; purified 12-hLO, xylenol orange hydroperoxide absorbance; Potency, µM (doses to about 57.1 µM), inactives show at the top dose activity change, negative = inhibition, most hits filed as inhibitors; hit rate 0.12% among 150,000; active = well fitted inhibition curve with a large enough effect; inconclusive = small, poorly fitted or top-dose-only effect; also: potency is read from the fitted curve at half-maximal effect; nearly all actives have a fitted effect of over 55% in size
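Purified human 12hLO (150 nM), preincubated 15 min with compound, then 40 uM arachidonic acid for 30 min, room temperature, Hepes pH 7.0 with 0.01% Triton X-100. Hydroperoxide detected by ferrous iron/xylenol orange; 573/405 nm absorbance ratio gives reaction progress.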
HPGD inh: blocks human HPGD enzyme activity | P15428 | purified HPGD, NADH fluorescence kinetic, PGE2 substrate | Potency, µM, inactives show at the top dose activity change, negative = inhibition, most hits filed as inhibitors | hit rate 4.3% among 150,000 | AID 894; also: potency is read from the fitted curve at half-maximal effect
Target sequence (P15428 whole entry, looked up): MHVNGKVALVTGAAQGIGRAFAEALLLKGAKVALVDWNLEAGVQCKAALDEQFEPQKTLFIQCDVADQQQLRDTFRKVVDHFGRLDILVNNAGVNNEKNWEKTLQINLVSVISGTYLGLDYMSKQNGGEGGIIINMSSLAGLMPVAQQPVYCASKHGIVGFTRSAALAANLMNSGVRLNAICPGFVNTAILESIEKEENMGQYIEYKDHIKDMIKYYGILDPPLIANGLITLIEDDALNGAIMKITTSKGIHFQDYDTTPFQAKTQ
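NADH formation kinetics: reaction with 30 uM PGE2 and 1 mM NAD+ (final), 20 nM enzyme, Tris-HCl pH 8 with Tween 20, after 15 min compound preincubation at room temperature. Fluorescence change, last versus first of five reads.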
ALDH1A1 block: ALDH1A1 (human) enzyme inhibition; hit rate 7.3% among 220,000; AID 1030; Potency, µM (doses to about 75.3 µM), without a hit: at the highest dose activity, negative = inhibition, hits mostly inhibitors; P00352; Purified ALDH1A1, NADH fluorescence, propionaldehyde substrate;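 also: potency is read from the fitted curve at half-maximal effect; plate controls were no enzyme wells and a reference inhibitor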
Target sequence (P00352 whole entry, looked up): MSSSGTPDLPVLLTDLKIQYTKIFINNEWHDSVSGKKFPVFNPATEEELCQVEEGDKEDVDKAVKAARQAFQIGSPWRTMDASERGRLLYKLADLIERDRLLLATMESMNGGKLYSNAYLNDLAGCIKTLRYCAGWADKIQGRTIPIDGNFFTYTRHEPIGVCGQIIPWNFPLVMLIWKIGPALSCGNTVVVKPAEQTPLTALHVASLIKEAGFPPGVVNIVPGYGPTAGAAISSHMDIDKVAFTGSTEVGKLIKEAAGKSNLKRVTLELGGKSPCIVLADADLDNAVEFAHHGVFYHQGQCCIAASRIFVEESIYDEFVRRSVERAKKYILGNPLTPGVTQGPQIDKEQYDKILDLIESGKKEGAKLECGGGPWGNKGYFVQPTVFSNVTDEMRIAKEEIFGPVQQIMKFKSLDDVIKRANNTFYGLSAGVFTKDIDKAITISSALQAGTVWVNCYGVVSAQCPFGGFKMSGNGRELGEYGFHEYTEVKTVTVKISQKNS
LMNA splice mod: changes lamin A minigene splicing in HeLa cells; AID 1487; hit rate 0.01% among 200,000; Potency, µM (top dose mostly 46.1 µM), for the others: top-dose ratio change, negative = inhibition, actives largely listed as inhibitors; HeLa LMNA splicing GFP/RFP minigene ratio, 48 h; active = well fitted inhibition curve with a large enough effect in the signal ratio, with a control signal flat, not every such curve was filed as active; inconclusive = small, poorly fitted or top-dose-only effect, or effect the other way, or a change in a side signal; the % refers to the signal ratio; also: potency is read from the fitted curve at half-maximal effect
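S3 HeLa cells stably expressing lamin A-EGFP splicing minigene plus DsRed2, 600 cells/well, 48 h compound exposure at 37C. Laser-scanning cytometry; analysed as GFP (500-530 nm)/RFP (575-640 nm) total intensity ratio; 0.5% DMSO vehicle.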
PNC assembly inh: inhibitors of perinucleolar compartment assembly | PC3M PTB-GFP, PNC prevalence imaging, 16 h; active compounds read low | hit rate 3.1% among 140,000 | activity change (PNC), negative = inhibition, % at 10 µM;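 active = readout at or below -70, meaning at least 70% loss of cells showing the perinucleolar compartment, a nuclear body marking cancer cells; inconclusive = readout between -30 and a set limit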;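 also: plate controls were DMSO wells for no effect and camptothecin positive control wells for full effect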
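PC3M cells stably expressing PTB-GFP, 750–1000 cells/well, treated 16 h at 37 °C with compound (23 nl of library stock), in duplicate. After paraformaldehyde fixation and Hoechst stain, imaged at 20x; PNC prevalence scored by image analysis.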
* hit, by the source's call; ? = inconclusive; . = no result shown; [ ] = remark or other dose. Compounds with a hit are over-represented: about 10% of the library has one in this group of screens. Unless noted, calls follow the shape of the dose curve; as a rule, active = well fitted inhibition curve with a large enough effect (not every such curve was filed as active); inconclusive = small, poorly fitted or top-dose-only effect, or another doubt; inactive = no such curve, though single readings can be large or run the other way. Unless noted, % is scaled to controls: 0 for no effect and ±100 for the full control effect.

SMILES	12-hLO inh	HPGD inh	ALDH1A1 block	LMNA splice mod	PNC assembly inh
CCc1c(O)nc(SCC(=O)Nc2ccccc2C)[nH]c1=O	-0.2%	-3.4%	-0.9%	7.6%	?
COc1ccc(-c2noc(CSc3nc(N)cc(=O)[nH]3)n2)cc1OC	.	.	.	-12.4%[46 µM]	.
CC1=C(c2ccc(C)cc2)S(=O)(=O)N(Cc2ccc(C(=O)Nc3ccc(C)c(F)c3)cc2)C1=O	.	.	.	-4.9%[46 µM]	.
COC(=O)c1ccc(Nc2cc(C)nc3nc(C)nn23)cc1	-3.7%	-26.2%	6.9%	-3.0%	27.2
Cc1cc(NC(=O)c2noc3c2CCc2ccccc2-3)no1	-0.3%	-9.6%	4.3%	-12.4%	-4.4
CCCCCOc1ccc(NC(=O)Cn2c(-c3nonc3N)nc3ccccc32)cc1	.	.	.	-0.3%[46 µM]	.
COc1ccccc1CN1CC(C(=O)N2CCN(c3ccc(F)cc3)CC2)CC1=O (configuration not stated)	-3.0%	-12.2%	?	-2.7%	-98.5*
CN(C)c1ccc(CNC(=O)CN2C(=O)CCn3nc(-c4cn(C)c5ccccc45)cc32)cc1	.	.	.	-12.3%[46 µM]	.
CC(C)(C)NC(=O)NC(=O)CN1CCN(c2ccc(O)cc2)CC1	.	.	22.4µM*	-9.0%[9.22 µM]	.
COCCNc1ncnc2ccc(-c3ccc(N(C)C)cc3)cc12	.	.	?	-2.5%	.
Cc1nn(-c2ccccc2)c(Cl)c1/C=N/NC(=O)C1COc2ccccc2O1 (configuration not stated)	2.0%	-14.8%	2.82µM*	-4.0%	76.1
COc1ccc(-n2cc(C(=O)NCCc3ccc(C)cc3)c3ccccc3c2=O)cc1	.	.	.	-1.1%[46 µM]	.
CC(C)(O)C#Cc1ccc(C(=O)N2CCN(c3ccc([N+](=O)[O-])cc3)CC2)cc1	.	.	20µM*	?	.
Cc1cc(C)n(-c2nnc3n2N=C(c2ccccc2)CS3)n1	17.2%	-15.7%	?	2.9%	-135.3*
COCCNC(=O)c1ccc2c(c1)NC(=O)CS2	-3.7%	35.5µM*	7.8%	8.6%	-28.7
CCN1C(=O)/C(=C/c2c(C)nn(C)c2C)SC1=S	-5.8%	-26.8%	1.41µM*	4.0%	?
Cc1ccc(CSc2ncnc3c2cnn3Cc2ccccc2)cc1	0.3%	-10.6%	-8.2%	-29.0%	29.1
Cc1ccc(CNC(=O)CSCc2ccccc2)cc1	.	.	-7.3%	.	.
Cc1noc(C)c1C(=O)N1CCC2(CCCN(C(=O)Nc3cccc(C#N)c3)C2)CC1	3.6%	-4.8%	6.4%	.	.
CCN(CCn1cccn1)Cc1c(C(=O)N2CCCCCCC2)nc2ccc(Cl)cn12	.	.	3.8%	.	.
COc1cc(/C=C2\C(=O)N(c3ccccc3)N=C2C)ccc1Oc1ccc([N+](=O)[O-])cc1[N+](=O)[O-]	-10.0%	12.6µM*	?	?	5.1
COc1ccc(NC(=O)COC(=O)c2ccc(S(=O)(=O)N(C)c3ccccc3OC)cc2)c(OC)c1	.	.	7.08µM*	?	.
O=C(Nc1ccc(Cl)cc1)N(Cc1cccs1)Cc1cccs1	-12.6%	-5.0%	-3.7%	?	26.4
COc1ccc(CNC(=O)CN2C(=O)CCn3nc(-c4ccccc4)cc32)c(OC)c1	.	.	.	13.9%[46 µM]	.
CC(=O)/C(=N/Nc1cccc(Cl)c1)N1CCOCC1	-5.2%	-26.7%	12.6µM*	11.0%	?
SMILES	12-hLO inh	HPGD inh	ALDH1A1 block	LMNA splice mod	PNC assembly inh
O=C(Nc1ccc(F)cc1)N1CCC(c2nc3c(nnn3Cc3cccc(Cl)c3)c(=O)[nH]2)CC1	-11.1%	8.91µM*	11.7%	8.0%	18.9
Fc1ccc(NC(=S)Nc2cccc3cnccc23)cc1	.	.	7.94µM*	-17.5%[46 µM]	.
N#CC1=C2SCN(c3ccccc3)CN2C(=O)CC1c1ccccc1Cl (configuration not stated)	?	7.94µM*	3.16µM*	-13.3%	-1.0
O=c1[nH]c(-c2ccccc2F)nc2c1sc(=S)n2Cc1ccccc1	-5.2%	10µM*	13.2%	-9.2%	12.1
CC(=O)Nc1ccc(C(=O)OCC(=O)Nc2ccc(N3CCOCC3)cc2)cc1	.	.	17.8µM*	-6.7%[46 µM]	.
Cc1cc(=O)n(Cc2ccc(F)cc2Cl)c2c1c(C)nn2-c1ccccc1	.	.	.	-7.4%[46 µM]	.
CCn1nnnc1SCC(=O)N1CCCc2ccccc21	3.3%	-9.6%	3.55µM*	-4.2%	204.6
Cc1ccc(/C=C(/C#N)C(=O)NC(=O)Oc2ccccc2)cc1	-3.5%	-17.2%	3.9%	-6.3%	-101.4*
COc1ccc(OC)c(-c2noc(N3CCN(c4cccc(C)c4C)CC3)n2)c1	.	.	.	-21.2%[46 µM]	.
COc1cccc(C(=O)Nc2nc3c(s2)CCCC3)c1	.	.	.	-5.3%[46 µM]	.
O=C(NC1CCCCCCC1)c1ccc2c(c1)OCO2	-3.5%	15.8µM*	-1.0%	-9.5%	-7.1
Cc1nc2c(c(C)c1C#N)C(=O)c1ccccc1-2	-0.2%	-6.2%	12.3%	-23.3%	-96.3*
COc1cc(-c2ccccc2)nc2ccccc12	-9.3%	28.2µM*	-0.6%	?	224.1
CCOC(=O)c1sc(/N=C/N(C)C)c(C(=O)OCC)c1C	-0.7%	-12.3%	0.8%	18.7%	-82.5*
C=CCn1c(SCC(=O)NC(=O)NC)nnc1C1CCCCC1	.	.	2.8%	.	.
C=CCOC(=O)C1=C(C)NC(SCC(=O)N(CC)CC)=C(C#N)C1c1ccco1 (configuration not stated)	-1.2%	17.8µM*	?	15.3%	15.8
COc1cc(/C=N/NC(=O)C(=O)/C=C2\NC3(CCCC3)Cc3ccccc32)ccc1O	0.4%	-0.8%	-6.3%	?	16.5
O=C(CSc1nc(O)cc(=O)[nH]1)N1CCCc2ccccc21	-1.7%	17.8µM*	22.4µM*	11.5%	-29.8
Cc1noc(C)c1-c1cc(N(C)C)ncn1	0.8%	-12.8%	6.8%	2.7%	.
O=C(C1CCCN(S(=O)(=O)c2cnc[nH]2)C1)N1CCN(c2ccc(Cl)cc2)CC1 (configuration not stated)	-9.2%	-9.5%	-6.5%	?	-24.2
Cc1cc(C)nc(NS(=O)(=O)c2ccc(NC(=O)c3ccc(N4C(=O)CCC4=O)cc3)cc2)n1	1.7%	0.3%	-1.7%	3.2%	-101.5*
CCOCCCNC(=O)NC(C)c1c(-n2cccc2)sc2c1CCN(CC)C2 (configuration not stated)	.	.	.	2.6%[46 µM]	.
O=C(CS(=O)(=O)c1cccc2nsnc12)Nc1cc(F)ccc1F	.	.	.	-12.8%[46 µM]	.
O=C1[C@H]2[C@H]3C=C[C@@H](C4[C@H]3[C@@H]3C(=O)N(CN5CCSCC5)C(=O)[C@H]43)[C@H]2C(=O)N1CN1CCSCC1 (some centres not stated)	.	-4.7%	-4.7%[13.5 µM]	.	.
S=c1[nH]nc(-c2cc(-c3ccccc3)n[nH]2)n1/N=C/c1ccc(Cl)cc1	.	.	-0.2%	.	.
COC(=O)C1CSc2[nH]c(=O)sc2C1c1ccc(OC)c(OC)c1 (configuration not stated)	-1.7%	3.4%	7.94µM*	-7.9%	81.7

Screening data: PubChem, National Center for Advancing Translational Sciences (NCATS)
